Experimental data reported in PubChem BioAssay AID504339 (National Center for Advancing Translational Sciences (NCATS), 2011).
Hit rate of the full screen: of about 390,000 compounds, about 17,000 (4.4%) were called active. A call without a number means that no potency is given here. Another 8% or so got no clear call; they are omitted. Calls follow the shape of the dose curve; as a rule, active = well fitted inhibition curve with a large enough effect; inconclusive = small, poorly fitted or top-dose-only effect; inactive = no such curve, though single readings can be large or run the other way. Many of the other results were omitted from the sample, so actives are more common in it than they were.

Molecular target: Lysine-specific demethylase 4A (Homo sapiens) (UniProt O75164)
Sequence (O75164 whole entry, looked up, the tested form may be a part): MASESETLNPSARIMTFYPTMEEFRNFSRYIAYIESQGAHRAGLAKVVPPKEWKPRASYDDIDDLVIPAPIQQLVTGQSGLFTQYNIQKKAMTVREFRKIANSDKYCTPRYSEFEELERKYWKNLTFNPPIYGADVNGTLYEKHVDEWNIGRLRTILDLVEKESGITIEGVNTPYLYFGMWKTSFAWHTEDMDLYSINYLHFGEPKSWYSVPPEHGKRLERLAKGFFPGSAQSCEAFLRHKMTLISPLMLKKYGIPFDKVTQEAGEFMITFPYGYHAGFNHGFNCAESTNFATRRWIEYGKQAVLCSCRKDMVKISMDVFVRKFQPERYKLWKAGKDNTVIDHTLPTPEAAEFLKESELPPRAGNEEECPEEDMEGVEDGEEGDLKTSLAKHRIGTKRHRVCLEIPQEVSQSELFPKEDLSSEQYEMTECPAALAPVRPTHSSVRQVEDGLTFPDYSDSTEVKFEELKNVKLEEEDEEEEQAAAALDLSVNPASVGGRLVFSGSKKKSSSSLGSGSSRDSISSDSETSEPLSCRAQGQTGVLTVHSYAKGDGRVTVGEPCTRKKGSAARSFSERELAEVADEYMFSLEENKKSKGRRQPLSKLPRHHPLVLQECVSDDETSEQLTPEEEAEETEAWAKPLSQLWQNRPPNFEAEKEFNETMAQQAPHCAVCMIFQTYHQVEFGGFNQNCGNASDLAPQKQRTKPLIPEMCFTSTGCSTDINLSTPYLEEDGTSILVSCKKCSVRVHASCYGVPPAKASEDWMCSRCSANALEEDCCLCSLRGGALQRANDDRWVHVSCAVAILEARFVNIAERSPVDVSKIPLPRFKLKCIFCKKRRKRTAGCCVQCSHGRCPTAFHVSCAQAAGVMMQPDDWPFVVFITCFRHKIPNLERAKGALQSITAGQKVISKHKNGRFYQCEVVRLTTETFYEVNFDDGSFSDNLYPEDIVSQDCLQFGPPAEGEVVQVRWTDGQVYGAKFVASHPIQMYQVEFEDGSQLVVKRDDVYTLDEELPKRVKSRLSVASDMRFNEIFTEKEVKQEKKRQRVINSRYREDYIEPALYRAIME
Test: qHTS Assay for Inhibitors of JMJD2A-Tudor Domain; also: nearly all actives have a fitted effect of over 50% in size
Conditions: AlphaScreen JMJD2A-Tudor / H3K4me3 peptide binding; series mostly up to 114 µM
Potency is read from the fitted curve at half-maximal effect.

Row | Structure (SMILES) | Potency
1 | CCOc1ccccc1C(=O)Nc1ccc2c(c1)N(C)C(=O)c1ccccc1S2 | inactive
2 | CNC(=O)CN1C(=O)c2cccnc2Sc2ccccc21 | inactive
3 | N=c1c2c3c(sc2ncn1CCCN1CCOCC1)CCCCC3 | inactive
4 | Cc1cccc(NC(=O)c2ccc(F)c(S(=O)(=O)N(C)C3CCCCC3)c2)c1 | inactive
5 | O=C(Nc1ccc2nc(SCC(=O)N3CCCc4ccccc43)sc2c1)c1ccc(Cl)cc1 | inactive
6 | Cc1ccc2nc(COc3ccccc3NC(=O)Nc3ccc(F)c(Cl)c3)cc(=O)n2c1 | inactive
7 | CC(=O)N1CCCc2cc(S(=O)(=O)N3CCC(C(=O)NC4CCCCC4)CC3)ccc21 | inactive
8 | Cc1ccc(OCC(=O)OCc2cc(=O)n3nc(C4CC4)sc3n2)cc1 | inactive
9 | CCOC(=O)N1CCN(CC(=O)Nc2ccc(F)cc2)CC1 | inactive
10 | O=C(CC1Oc2ccccc2NC1=O)NCc1ccc(F)cc1 (stereo unspecified) | inactive
11 | O=C(Cn1ncc2c3ccccc3n(Cc3ccccc3)c2c1=O)NC1CCCCCC1 | inactive
12 | Cc1cc(C)n2nc(SCC(=O)NC(=O)NCc3ccco3)nc2n1 | 20 µM (active)
13 | Cc1cccc(C)c1NC(=O)CCCSc1nnc(-c2ccco2)n1-c1ccccc1 | inactive
14 | COC(=O)c1cc(NC(=O)CN2CCN(C(C)=O)CC2)cc(C(=O)OC)c1 | inactive
15 | COc1ccc(N2CCN(C(CNS(=O)(=O)c3ccc(C)cc3)c3ccccc3)CC2)cc1 (stereo unspecified) | 20 µM (active)
16 | COc1ccc(Nc2nc(-c3cccnc3)nc3ccccc23)cn1 | 31.6 µM (active)
17 | COc1ccc(Cl)cc1NC(=O)CN(C)C(=O)c1ccc2n[nH]nc2c1 | inactive
18 | COc1ccc(CCN2C(=O)c3oc4cc(C)cc(C)c4c(=O)c3C2c2ccccc2F)cc1OC (stereo unspecified) | inactive
19 | CCn1c(C(=O)Nc2cc(Cl)ccc2C)cc2sc(Cl)cc21 | inactive
20 | C#CCOc1ccccc1/C=C1/C(=O)ON=C1C | inactive
21 | CCN(CCCNC(=O)Cn1ncc2c([nH]c3ccccc32)c1=O)c1cccc(C)c1 | inactive
22 | CCOC(=O)c1c(S(=O)(=O)N2CCCC(C(=O)NCc3ccc(F)cc3)C2)c(C)n(CC)c1C (stereo unspecified) | inactive
23 | CCC(=O)Nc1cccc(-c2nc3cc(C)ccc3o2)c1 | inactive
24 | CCn1c(CNC(=O)C23CC4CC(CC(C4)C2)C3)nnc1SCC(=O)Nc1ccc(OC)cc1 | inactive

Row | Structure (SMILES) | Potency
25 | CCCOc1ccc(-c2cccc(NS(=O)(=O)c3ccccc3)c2)nn1 | inactive
26 | CCOC(=O)C1CCCN(C(=O)c2ccc3c(c2)sc2nc(-c4ccc(CC)cc4)cn23)C1 (stereo unspecified) | inactive
27 | Cc1cc(OCCCCOc2ccc(C#N)cc2)ccc1[N+](=O)[O-] | inactive
28 | C#CC(CCN1CCCCC1)(OC)c1ccccc1 (stereo unspecified) | inactive
29 | Cc1ccc(NC(=O)CSc2nc3c([nH]c4ccccc43)c(=O)n2-c2ccccc2)cc1Cl | inactive
30 | CCOc1ccc(NC(=O)Nc2cc(C)on2)cc1 | inactive
31 | O=C(CNCc1ccco1)Nc1cc(S(=O)(=O)N2CCOCC2)ccc1N1CCCC1 | 79.4 µM (active)
32 | CCc1cccc(NC(=O)Cn2nc(CC)n3c(cc4cc(C)ccc43)c2=O)c1 | inactive
33 | O=C(CN1C(=O)c2cccc3cccc(c23)C1=O)N1CCCCC1 | inactive
34 | CN(C)CCCn1c(-c2ccc(Cl)cc2)csc1=Nc1ccccc1 | 39.8 µM (active)
35 | CN(C)c1ccc(Nc2c3c4c(cccc4n(C)c2=O)C(=O)c2ccccc2-3)cc1 | 3.55 µM (active)
36 | Cc1nc2ccc(S(=O)(=O)NC(C(=O)NCc3ccccc3Cl)C(C)C)cc2s1 (stereo unspecified) | inactive
37 | COc1cc(Cl)c(NC(=O)C(NS(=O)(=O)c2cccs2)C(C)C)c(OC)c1 (stereo unspecified) | inactive
38 | COc1ccccc1C(=O)N/C(=C/c1ccco1)C(=O)Nc1ccc(C(=O)O)cc1 | 25.1 µM (active)
39 | Cc1cccc(C2CC(=O)Oc3c2c(=O)n(C)c2ccccc32)c1 (stereo unspecified) | inactive
40 | COc1ccc(CCNCc2c(C(=O)O)c(C)n(Cc3cccc(C)c3)c2C)cc1OC | inactive
41 | O=C(CN1CCN(Cc2ccc(Cl)cc2)C1=O)NCc1ccc(F)cc1 | inactive
42 | COc1ccc(CNc2nc(NCc3ccc(OC)cc3)c3ncn(C4CCCC4)c3n2)cc1 | inactive
43 | CCOc1ccc(CCNC(=O)Cn2nc(CC)n3c(cc4sc(CC)cc43)c2=O)cc1OCC | inactive
44 | CCN(CC)c1nn2c(=O)c(C(=O)NCCc3ccccc3)cnc2s1 | inactive
45 | Cc1cc(C)c2oc(C(=O)Nc3c(C(=O)Nc4ccccc4)oc4ccccc34)cc(=O)c2c1 | inactive
46 | CCC1CCCCN1C(=S)Nc1ccc(S(=O)(=O)Nc2ncccn2)cc1 (stereo unspecified) | 100 µM (active)
47 | Cc1ccc(S(=O)(=O)N(Cc2nc(-c3ccc(Cl)cc3)no2)C2CCCCC2)cc1 | inactive
48 | CCC(=O)N1CCc2cc(S(=O)(=O)NC(Cc3ccccc3)C(=O)NCc3ccc(C)cc3)ccc21 (stereo unspecified) | inactive

Row | Structure (SMILES) | Potency
49 | COC(=O)c1ccccc1SC1CC(=O)N(c2cccc(C)c2)C1=O (stereo unspecified) | inactive
50 | CCCc1cc(=O)n2[nH]c(NCc3ccc(CC)cc3)nc2n1 | inactive
51 | COc1ccccc1-c1cc2nc(C)c(CCC(=O)O)c(C)n2n1 | inactive
52 | Clc1ccc(-n2nnnc2CN2CCCCC2)cc1Cl | inactive
53 | Cc1ccccc1C(=O)Nc1ccccc1NC(=O)c1ccccc1C | inactive
54 | COc1ccc(CC(=O)N/N=C(\C)c2ccccn2)cc1 | 89.1 µM (active)
55 | O=C1COc2c1ccc(O)c2O | 5.62 µM (active)
56 | Cn1c(=O)c2c(SCC(=O)N3CCc4ccccc43)nc(-c3ccc(Cl)cc3)nc2n(C)c1=O | inactive
57 | Cc1cc(N2C(=O)C(=O)/C(=C(/O)c3ccccc3)C2c2cccc(Br)c2)no1 (stereo unspecified) | inactive
58 | COc1ccccc1C(=O)Nc1ccc(Nc2ccccc2)cc1 | inactive
59 | CCN1CCN(C(c2cccnc2)c2cc(Cl)c3cccnc3c2O)CC1 (stereo unspecified) | 17.8 µM (active)
60 | CN(C(=O)c1ccc2c(c1)N(Cc1cccc(Cl)c1)C(=O)c1ccccc1S2=O)C1CCCCC1 (stereo unspecified) | inactive
61 | O=C(Nc1nnc(C2=COCCO2)o1)c1ccc([N+](=O)[O-])s1 | 56.2 µM (active)
62 | Cc1ccc(Cl)cc1N1CCN(S(=O)(=O)c2cc3[nH]c(=O)c(=O)[nH]c3cc2C)CC1 | inactive
63 | CC(=O)c1ccc(N2CCN(C(=O)CCc3ccccc3)CC2)cc1 | inactive
64 | COc1ccc(NC(=O)CSc2nc(N)c(-c3ccccc3)c(=O)[nH]2)cc1 | inactive
65 | CC/S(CC1CC1(Cl)Cl)=N\S(=O)(=O)c1ccc(C)cc1 (stereo unspecified) | inactive
66 | Cc1ccc2c(=O)c(C(=O)c3ccc(F)cc3)cn(CC(=O)NC3CCCCC3)c2n1 | inactive
67 | CCC(CO)Oc1cc(NC(=O)c2ccc(Cl)cc2)c2ncn(C(C)C)c2c1 (stereo unspecified) | inactive
68 | Cc1cccc(-n2cnc(C(=O)NNC(=S)Nc3ccccc3)c2)n1 | 35.5 µM (active)
69 | CCN(C(=O)Cn1cnc2sc(C)c(S(=O)(=O)N3CCN(c4ncccn4)CC3)c2c1=O)c1ccccc1F | inactive
70 | COc1ccccc1CNC(=O)c1ccc(CS(=O)c2ccccc2Cl)o1 (stereo unspecified) | inactive
71 | O=C(CN1CCOCC1)Nc1cccc([N+](=O)[O-])c1 | inactive
72 | CC(=O)c1ccc(N2CCN(c3nc4c(S(=O)(=O)c5ccccc5)nnn4c4ccc(Cl)cc34)CC2)cc1 | inactive

Row | Structure (SMILES) | Potency
73 | CCCCN(C)S(=O)(=O)c1ccc(C(=O)Nc2sc3c(c2C(N)=O)CC(C)(C)NC3(C)C)cc1 | inactive
74 | Cc1c(Cl)cccc1NC(=O)Cn1cc(C(=O)c2cccs2)c2ccccc21 | inactive
75 | CCc1nn(CC(=O)Nc2cc(C)cc(C)c2)c(=O)c2cc3sccc3n12 | inactive
76 | COc1ccc(OCCn2ccnc2C)cc1 | 1 µM (active)
77 | COc1ccc(-c2noc(CSc3nc4ccc(C)cc4[nH]3)n2)cc1 | inactive
78 | Cc1ccc(NC(=O)Cn2c(=O)n(-c3ccccc3)c(=O)c3c4c(sc32)CCCC4)cc1 | inactive
79 | O=S(=O)(c1ccccc1)c1nc(-c2ccccc2F)oc1NCc1cccnc1 | inactive
80 | COc1cc2nc(NCC(C)c3ccccc3)n3nc(-c4ccccc4)nc3c2cc1OC (stereo unspecified) | inactive
81 | Cc1ccccc1-c1n[nH]c(=S)n1C | 7.08 µM (active)
82 | Cc1ccc(NC(=O)C2CCN(S(=O)(=O)c3cc(-c4noc(C)n4)ccc3C)CC2)c(C)c1 | inactive
83 | Cc1ccc2ncc(C(=O)Nc3ccc(OC(F)(F)F)cc3)c(=O)n2c1 | inactive
84 | CCOC(=O)Cc1csc(NC(=O)CSc2ccc(Br)cc2)n1 | inactive
85 | Cc1cccc(OCC(=O)NCC(=O)N/N=C/c2ccc(N(C)C)cc2)c1 | inactive
86 | O=C(NC(c1ccco1)c1cc(Cl)c2cccnc2c1O)c1ccccc1 (stereo unspecified) | inactive
87 | Cc1cc(C(=O)COC(=O)C2CC2)c(C)n1-c1ccc(F)cc1 | inactive
88 | CCc1ccccc1N(CC(=O)NCC1CCCO1)C(=O)CCC(=O)Nc1nccs1 (stereo unspecified) | 25.1 µM (active)
89 | Cc1cccc(C(=O)Nc2ccc(S(=O)(=O)N3CCCCC3c3cccnc3)cc2)c1 (stereo unspecified) | inactive
90 | CCOC(=O)COc1nc(C)cc(C(F)(F)F)c1C#N | inactive
91 | Cc1ccc(CNC(=O)CCc2c(C)nc3c(c(C)nn3-c3ccccc3)c2C)cc1 | inactive
92 | O=C(Nc1ccc2nc(SCC(=O)N3CCCc4ccccc43)sc2c1)c1ccc(F)cc1 | inactive
93 | Cc1cc(NC(=O)COc2ccccc2C#N)no1 | inactive
94 | Cc1cc(/C=C2/SC(=O)N(CC(=O)OC(C)C)C2=O)c(C)n1C | inactive
95 | COc1ccccc1-c1noc(CSc2nnc(-c3ccccc3)n2-c2ccc(C)c(C)c2)n1 | inactive
96 | CC(=O)N1CCN(CC(=O)Nc2ccc(C)c(F)c2)CC1 | 17.8 µM (active)
